Test results from the supplement of paper PMC6555819.

tested on: RXRa DBDmut IVT, anti-RXR (DBD mutation: RXRa K156A/R161A, NR concentration 90 nM); assay: PBM binding z-score (relative to random genomic background probes); higher = stronger binding; sequences stand for … in GC…GCGATTGACAGCGTAGAATGAAGG
Procedure, shortened: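 Scanned fluorescence from custom Agilent 4×180K protein-binding microarrays was regression-normalized. Binding z-scores use random background probes as reference. Ligand-free nuclear receptor dimers were incubated on the arrays for 1 h and detected with antibodies against each partner (one per run).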

Sequence	PBM binding z-score
CCTCGGAGGACAGAAGGTCAGAACTGTCCGCTTT	0.39
CCTTACGGGTCAAGGTTATAGCGCGGGTGGTACG	1.19
CCGACTGGGGCAGAAAGGTTTCCATACCATCCGG	-0.768
TTACCAAGGTGAAAGGTTGTTGATGCACGCCTTG	0.0428
GCAGACAGGTAAAACGCAGGTAACTCAGGGTGGC	-0.576
AGTCAAAGTTCATGACGAGGTAACGTAAAGCACG	4.29
ATATGTAGGTTAATGGTCATTCAGGTTGGTTCGC	0.788
ACTATTAGTTGAGACAAGGGCAACCGATAGGTTG	0.0242
CCGACTGGGGCATAAAGTTACCATAAGCCAGCCC	0.0675
CGTCCACGGTCATAGGAGGTCAGTGAAGACAGAT	0.535
TAGCCTTGGTCATGGGCCAGTATACCACGCGAAC	-1.32
TCTGCTAGGTCAACGATGATCAGCTAATCTGCTA	1.04
CCAGACAGGTGAAAGGTACCTCAGTCTGGTACGC	-0.333
ATATGTAGGTTATCGGGTTATTCAGTTTGCGCAT	1.14
TCTTGTAGATCAAAGGATAAGAAAGCCGAAGCCT	0.579
TCTTGTAGATCAGCAGGTTAAGGAAGCTGGCCAA	0.474
GTGACTGGGGCAAAGCAGGTTACCATAAGGTTGG	-0.205
ACAGACAGGTCAGTGAAGGTAACTCAGCTGGACG	0.616
ACTATTAGTTGACTTAGGGAAACCGATACGACGC	0.822
CCGTACGGGTCACGAGGTTATAGCACGACGAGCG	1.55

Sequence	PBM binding z-score
TCAAGTTGGTCACGGAGGTCACACACGACGGGTA	1.53
CCAGACGGGTGAAAGGTAACTCAGTCTGGTACGC	-0.879
CGTCCAAGGTCATAGAAGGTCAGTGAAGACAGAT	4.03
CCTACTGGGCCATTCAGAGGTCATTGACCATATG	0.945
ACTGACAGGTGAGTGAAGGTAACTCAGCTGGACG	-0.285
ATACCAAGGTGGTCGTGAGGTCGTTGATACTAAC	0.422
AGTACGAGGGCACGCTGAGTTGATAGCAGAGTAG	2.3
TCGAGTAGGTTACCACTGGGGCATTCAGCTTTCT	0.044
AGTACAGGGTCACTAGGCCAGAGTAGGTACGAAT	2.61
CCTCGGAGGACAGTAGGTCAGAGCTGTCCGCTTT	0.0907
AATACAGGGTCACTAGGCCGGAGTAGGTACGAAT	2.81
TCTGCTAGGTCAGCTGGTCAGCTAACGAGCTGCC	0.17
GCTAGCAGGCCATCTGGGTCACTCAATGACGGGC	-0.462
TGAATGAGGTTAAAAATCAGGGAACGTGGCGTCG	1.26
GTACTAAGGTGAATAGGTCGTTGATGAGTAGGCG	0.451
TCATATAGGTAATAGAGGTGAAAGTCGGCATCTA	2.14
TCTAGTAGATCAATAGAGGTTAAGAAAGTGCGCT	0.439
CCTACTGGGCCAAAGGTCATTCATTCCAATGCTC	1.65
AGTCAAAGTTCACTAAGTAACGTAAGATTCAGCT	4.1
ACTAGCAGACCAAGGGTCACTCAAGATTAGTCCG	0.335
